According to the supplement of paper PMC12808144:
A number with no mark means an inactive call.

How the values were obtained:
[1] = system: NHEM-hTERT; test: cell viability relative to DMSO control (fraction of DMSO control); higher = less cytotoxic, active = 0.5 or less; conditions: 1 µM; 120 h
Outline: (§1)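 For 120 h, duplicate wells of 384-well plates held 1 µM of each of 315 approved anti-cancer drugs (TargetMol), spotted acoustically before cells were added in 40 µl per well. Immortalized NHEM-hTERT melanocytes were seeded at 2500/well, and patient-derived Mel-DCC-11 plus its resistant subline Mel-DCC-11-R at 1500/well. The subline was run both without and with 8 µM of its selecting drug, and ATPlite 1step luminescence was read. Viability was normalised to vehicle-treated wells and averaged over the two replicates.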

[2] = system: Mel-DCC-11-R; test: cell viability relative to DMSO control (fraction of DMSO control); higher = less cytotoxic, active = 0.8 or less; conditions: 1 µM, 120 h
Outline: as §1

Compound: COC(=O)c1cc(OC)c2c(c1-c1c(CO)cc(OC)c3c1OCO3)OCO2 [Bicyclol]
- cell viability [1]: 1.12
- cell viability ([2]; vemurafenib co-treatment 0 µM): 0.998
- cell viability ([2]; vemurafenib co-treatment 8 µM): 1.1

Compound: CC(C)NCC(O)COc1cccc2ccccc12.Cl (stereo not drawn) [Propranolol hydrochloride]
- cell viability [1]: 1.16
- cell viability ([2]; vemurafenib co-treatment 0 µM): 0.858
- cell viability ([2]; vemurafenib co-treatment 8 µM): 1.06

Compound: O=NN(CCCl)C(=O)NCCCl [Carmustine]
- cell viability [1]: 0.992
- cell viability ([2]; vemurafenib co-treatment 0 µM): 0.987
- cell viability ([2]; vemurafenib co-treatment 8 µM): 1.02

Compound: C#Cc1cccc(Nc2ncnc3cc(OCCOC)c(OCCOC)cc23)c1 [Erlotinib]
- cell viability [1]: 1.02
- cell viability ([2]; vemurafenib co-treatment 0 µM): 1.03
- cell viability ([2]; vemurafenib co-treatment 8 µM): 0.732 (active)

Compound: Nc1ccn([C@@H]2O[C@H](CO)[C@@H](O)C2(F)F)c(=O)n1 [Gemcitabine]
- cell viability [1]: 0.639
- cell viability ([2]; vemurafenib co-treatment 0 µM): 0.869
- cell viability ([2]; vemurafenib co-treatment 8 µM): 0.709 (active)

Compound: C[C@@H]1C[C@H]2[C@@H]3CCC4=CC(=O)C=C[C@]4(C)[C@@]3(F)[C@@H](O)C[C@]2(C)[C@@]1(O)C(=O)COP(=O)([O-])[O-].[Na+].[Na+] [Dexamethasone Sodium Phosphate]
- cell viability [1]: 1.2
- cell viability ([2]; vemurafenib co-treatment 0 µM): 1.16
- cell viability ([2]; vemurafenib co-treatment 8 µM): 0.927
